SMILES strings stand for the structures. Among all 5,500 compounds or so, about 2,000 (36%) were called active. Another 18% or so got no clear call; they are omitted. This is one part of the list. Unmarked numbers belong to inactive results. No stated cut-off is given here; in the data, active means normalized growth mostly below about 0.91 (no sharp cut-off); inconclusive means no clear call, values can overlap the other calls; inactive means mostly above about 0.92.

A short description of this test: chemical genetic growth profiling, strain panel (AID 1159580).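 Further: tested at 20 µM; growth read once vehicle control cultures reached saturation at 30 °C; 1 = growth at the plate median or of vehicle wells; lower values mean less growth of the strain.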 The settings on record: S. cerevisiae deletion strains, growth OD.

With `O=Nc1c(-c2c(O)[nH]c3ccccc23)[nH]c2ccccc12`, the normalized growth was 0.529 (active) (locus YAL040C, strain CLN3, active compounds read low); 0.997 (locus YCL061C, strain MRC1 (second series), active compounds read low); 0.976 (locus YDR363W, strain ESC2, active compounds read low); 0.587 (active) (locus YER002W, strain NOP16, active compounds read low); 0.985 (locus YGR078C, strain PAC10, active compounds read low); 1.01 (locus YJR075W, strain HOC1, active compounds read low). The normalized growth reads like this: (locus YNL153C, strain GIM3, active compounds read low) 1; (locus YNL175C, strain NOP13, active compounds read low) 0.676 (active); (locus YNL197C, strain WHI3, active compounds read low) 0.869 (active); (locus YNL224C, strain SQS1, active compounds read low) 0.951; (locus YOR083W, strain WHI5 (second series), active compounds read low) 0.46 (active).

The record behind these values is PubChem BioAssay AID1159580 (chemical genetic matrix, 2015).
